Each structure is given as a SMILES string. “And” between values parts separate entries of the source, which are not always exact repeats. Identical values can stand only once. This is part of a sample that, as a whole, favours compounds with a hit. Of some 83,000 tested, about 20% had one in any assay.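 For each line, cells grew in 96-well plates with the test compound present at a single concentration for 48 hours.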 The source made the active and inactive calls. The calls were made as follows: active = growth percent below 10; inactive = the rest.

The test system of the test is HL-60(TB) leukemia. The test is described as follows: NCI-60 one-dose screen, 48 h (100 = growth as untreated, 0 = no growth, -100 = all killed). The note with it: 10 µM unless noted.
On to `COc1cc2ccccc2cc1C(=O)NC(=S)Nc1ccc(-c2nc3ccccc3[nH]2)cc1`, for which the growth is 106% (inactive).

For `O=C1/C(=C/c2ccccc2[N+](=O)[O-])Oc2ccc(O)c(O)c21`, the growth is 4.39% (active). Under `CN(C)CCOc1ccc(-c2nc3ccc(-c4nc5ccc(N6CCN(C)CC6)cc5[nH]4)cc3[nH]2)cc1` stands 72.1% (inactive). Then `CN1CCN(C(=O)OCc2ccc3c(Cl)cc(Cl)c(O)c3n2)CC1`, with -18.9% (active); and `O[C@H]1CO[C@H]2[C@@H]1OC[C@@H]2Oc1ccc(Nc2nc(Nc3ccc(F)c(Cl)c3)ncc2F)cc1Cl`, with 104% (inactive); and `O=C(Cc1ccc(/C=C/C(=O)c2ncc[nH]2)cc1)Nc1ccccc1`, with 7.76% (active).

Regarding `N=C(N)c1ccc(-c2ccc(-c3ccc(Cl)cc3)s2)nc1`, the growth was -39.1% (active). On to `Clc1ccc2c(c1)N(c1ncnc3ccc(-c4cnc5[nH]ncc5c4)cc13)CC2`, for which the growth is 34.5% (inactive). Under `COc1ccc(-c2nsc3c2NC(=O)CC3c2ccc3c(c2)OCCO3)cc1` (stereo not given) stands 13% (inactive). Under `CCSc1nnc2c3cc(Br)ccc3n(C)c2n1` stands 110% (inactive).

Turning to `Cn1c2c(c3ccc(Cl)cc31)-n1cccc1C2=O`, the growth is 64.9% (inactive).

`N#Cc1c(-c2ccccc2)nc(SCC2CO2)nc1N1CCOCC1` (stereo not given): the growth was 63.7% (inactive). For the molecule `Cc1cnc(C(=O)NNc2nc3sc4c(c3c(=O)n2C)C(C)CCC4)cn1` (stereo not given), the growth is -32.3% (active).

For `O=C1OC(=O)C2C1CC=CC2c1ccccc1` (stereo not given), the growth was 69.1% (inactive). For `CCN(CC)CCn1nc2c3c(cccc3c1=O)-c1ccccc1-2`, the growth is 16.9% (inactive). Then `Cn1cc(-c2csc(-c3c[nH]c4ccccc34)n2)c2cccnc21`, with 11.5% (inactive). Under `CC(=O)O[C@H]1C(=O)[C@@]2(C)C([C@H](OC(=O)c3ccccc3)[C@]3(O)C[C@H](OC(=O)[C@H](O)[C@@H](NC(=O)c4ccccc4)c4ccccc4)C(C)=C1C3(C)C)[C@]1(OC(C)=O)CO[C@@H]1C[C@@H]2O` (stereo not given in full) stands 9.14% (active); under `CN(C)c1ccc(-c2cc(-c3ccc(Nc4nc(Nc5ccc(Cl)cc5)nc(Nc5ccc(Cl)cc5)n4)cc3)no2)cc1`, 3.2% (active). Under `NC(=O)CN1C(=O)c2ccccc2C1=O` stands 96.6% (inactive); under `Oc1nc(NCCc2ccccc2)sc1/C=C1\C=Nc2ncccc21`, -6.57% (active) and 6.77% (active); under `CSc1n(Cc2ccc3ccccc3c2)c(C)c[n+]1Cc1ccc2ccccc2c1`, -45% (active). Consider `Nc1nc(SCC#CCCl)c2[nH]cnc2n1`, for which the growth was 11% (inactive). Under `Cc1ccc(-c2nc3ccc(Cl)cc3c(=O)n2N2C(=O)CSC2c2ccccc2Cl)cc1` (stereo not given) stands 97.1% (inactive). For `Cc1sc2nc(N3CCCCC3)[nH]c(=O)c2c1C`, the growth is 102% (inactive). Under `CC1CCCc2sc3nc(NNC(=O)c4cnccn4)n(-c4ccccc4)c(=O)c3c21` (stereo not given) stands -33.4% (active) and -12.4% (active). Under `O=C(CCc1nnc(CN(c2ccccc2)c2ccccc2)o1)c1nc2ccccc2[nH]1` stands 84.1% (inactive); under `O=C(Nc1ccc2cc3ccc(NC(=O)N4CCCCCC4)cc3nc2c1)N1CCCCCC1`, -49.6% (active); under `CC1(C)S(=O)(=O)OCCOS1(=O)=O`, 95.6% (inactive).

As for `O=c1c2ccccc2nc2n1Cc1nc3ccccc3c(=O)n1C2`, the growth was 100% (inactive) and -60.2% (active). Then `O=c1c2sc3ccccc3c2nnn1-c1ccc(F)c(Cl)c1`, with 73.7% (inactive); and `N#CC1CCc2c(c(-c3cn[nH]c3C(F)(F)F)nc3c(F)cc4[nH]ncc4c23)C1` (stereo not given), with 47% (inactive); and `CC(=O)OCC1OC(OCC2OC(OC(C)=O)C(OC(C)=O)C(OC(C)=O)C2OC(C)=O)C(OC(C)=O)C(OC(C)=O)C1OC(C)=O` (stereo not given), with 115% (inactive). Under `COC(=O)Nc1nc2ccc(C(=O)c3ccccc3N(C)C3COC3)cc2[nH]1` stands 15.6% (inactive). Then `CNC(C)=O`, with 107% (inactive).

On to `O=C(c1ccccc1)C(CN1CCOCC1)c1ccccc1` (stereo not given), for which the growth is 12.2% (inactive). Then `CCc1ccccc1-n1c(N)c(C#N)c(-c2ccc(N(C)C)cc2)c(C#N)c1=O`, with 96.4% (inactive); and `Clc1cc2c(c(CSc3nc4ccccc4n4cccc34)c1)OCOC2`, with 84.9% (inactive).

With `O=C1/C(=C/c2cccc(O)c2)COc2ccc(O)cc21`, the growth was 52.1% (inactive).

Consider `CCC[C@H](N[C@@H](C)C(=O)N1[C@H](C(=O)O)C[C@@H]2CCCC[C@@H]21)C(=O)OCC`, for which the growth is 116% (inactive). Then `COc1cc(C(=O)NNC(=O)c2ccc(NC(=O)CCl)cc2)cc(OC)c1OC`, with 77.9% (inactive).

For the origin of these results see PubChem BioAssay (NCI).
